Laboratory results reported in PubChem BioAssay AID431 (Sanford-Burnham Center for Chemical Genomics, 2006).
In all, about 63,000 compounds went through this assay and about 1,100 (1.7%) were called active.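 Rule for the calls: active = compounds whose percent cytotoxicity in the single-dose primary screen, scaled between solvent and toxic-drug controls, exceeds 50; inactive = the rest.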 This excerpt belongs to a sample that is enriched for actives. Results with a measured potency or affinity are listed apart.

test: cytotoxicity in KRAS-transformed pancreatic duct cells, primary screen, cell-based, fluorescence, HTS (AID 431); settings: HPDE-C7K KRASV12 cells, Alamar Blue viability, 48 h; at 10 µM; hits give high values;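 note: 0% = DMSO solvent wells and 100% = doxorubicin-treated wells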

SMILES | cytotoxicity
Cc1nnc(NC(=O)CSc2nnc(CNC(=O)c3ccccc3)n2-c2ccccc2)s1 | -0.6% (inactive)
CCCSc1nnc(NC(=O)c2sc3nc(-c4cccs4)ccc3c2N)s1 | 22.7% (inactive)
CC(=O)c1c(C)nc(-c2ccc3c(c2)OCO3)n1O | -5.4% (inactive)
CCCCN(CC)S(=O)(=O)c1ccc(C(=O)Nc2nnc(-c3cccs3)o2)cc1 | 52.7% (active)
COc1ccccc1NC(=O)CC1Nc2ccccc2NC1=O (stereo unspecified) | -4.5% (inactive)
CCOc1ccccc1NC(=O)CN(c1ccc(C)cc1)S(=O)(=O)c1c(C)noc1C | -7.2% (inactive)
CCOc1cc2c(C)cc(=O)oc2cc1Cl | 0.2% (inactive)
O=C(Nc1ccc(N2CCN(c3ccc(O)cc3)CC2)cc1)Oc1ccccc1 | 65.7% (active)
COc1ccc(-c2[nH]c(-c3ccc(F)cc3)nc2SCC(=O)NCc2ccco2)cc1OC | 6.3% (inactive)
Cc1cc(C)nc(SCc2nnc(SCc3ccccc3Cl)o2)n1 | -16.5% (inactive)
COCCNC(=O)c1c(N)n(-c2cccc(C)c2)c2nc3ccccc3nc12 | 26.4% (inactive)
Cc1nc2ccccc2c(=O)n1/N=C/c1ccc(O)cc1 | 24.4% (inactive)
O=C(CCC1COc2ccccc2O1)Nc1ncccc1O (stereo unspecified) | -11.8% (inactive)
O=C(/C=N\O)NCCCNCc1ccccc1 | 11% (inactive)
COc1cccc2cc(C(=O)C3=C(O)C(=O)N(CCCN4CCOCC4)C3c3ccncc3)oc12 (stereo unspecified) | 3.9% (inactive)
Cc1ccc(C2(C)NC(=O)N(CC(=O)Nc3ccc4c(c3)OCO4)C2=O)cc1 (stereo unspecified) | -4.8% (inactive)
O=C1c2ccccc2S(=O)(=O)N1Cc1nc2ccccc2s1 | 3.2% (inactive)
Cc1ccc2nc(-c3ccccn3)cc(C(=O)N3CCN(c4ncccn4)CC3)c2c1 | 13.2% (inactive)
CC(=O)C1=C(C)NC(SCC(=O)c2ccccc2)=C(C#N)C1CC(C)C (stereo unspecified) | 3.7% (inactive)
CSc1ccc2[nH]c(=O)cc(C)c2c1 | -15.6% (inactive)
CC(C)NC(=O)CN1CCN(c2ncccn2)CC1 | -7.7% (inactive)

SMILES | cytotoxicity
N#CC1=C(N)NC(SCC(=O)O)=C(C#N)C12CCCC2 | -1.2% (inactive)
CN(C)c1ccc(C(=O)Nc2nnc(-c3ccc(Cl)cc3)o2)cc1 | 17.7% (inactive)
CCCC(=O)Nc1ccc(Cl)c(NC(=O)c2ccco2)c1 | 3.9% (inactive)
COc1ccccc1-c1cc(C(F)(F)F)nc(N2CCCC2)n1 | -16.5% (inactive)
O=C(NCC12CC3CC(CC(C3)C1)C2)c1nc2ncccn2n1 | 7.1% (inactive)
O=C(O)Cc1nc2nc3c(c(=O)n2[nH]1)CCCC3 | 2% (inactive)
CC1=C(C(=O)OCc2ccccc2)C(c2ccco2)C2=C(CC(C)(C)CC2=O)N1 (stereo unspecified) | 7.4% (inactive)
CC(C)(C)Nc1ncnc2c1cnn2-c1ccccc1 | 17.2% (inactive)
CCCc1c(C(=O)OCC)[nH]c2c1C(=O)CCC2 | 10% (inactive)
COCC(=O)n1nc(-c2ccccc2)nc1NCc1ccc(F)cc1 | -6% (inactive)
COc1cccc(C(O)c2cnc(C(C)C)n2C)c1OC (stereo unspecified) | 10.6% (inactive)
Cc1ccc2occ(CN3CCN(c4ccccc4)CC3)c(=O)c2c1 | -18.2% (inactive)
CC(O)CCc1nc2ccc(C(=O)O)cc2[nH]1 (stereo unspecified) | -5.2% (inactive)
COc1ccc(-c2nc(-c3cccs3)c(-c3cccs3)[nH]2)cc1O | 76.5% (active)
COC(=O)c1cc(NC(=O)C2CC=CCC2C(=O)O)cc(C(=O)OC)c1 (stereo unspecified) | -9.5% (inactive)
O=C(Nc1nccs1)c1nc(-c2ccccc2)n(-c2ccccc2)n1 | 76.3% (active)
COc1ccc(-c2cnc(SCC(=O)Nc3cc(C)on3)n2Cc2ccco2)cc1 | 0.3% (inactive)
Cc1csc(NC(=O)CSc2ncnc3c2cnn3-c2ccccc2Cl)n1 | 31.8% (inactive)
CCOC(=O)C1CCCN(c2nc3ccccc3nc2C(C#N)C(=O)OCC)C1 (stereo unspecified) | 12.9% (inactive)
Cc1cc2c(cc(C(=O)OCC(=O)NCc3cccs3)n2C(C)C)o1 | 59.5% (active)
CCc1ccc(CCC(=O)Nc2sc3c(c2C#N)CCCC3)o1 | 73.8% (active)

SMILES | cytotoxicity
CCC(C)(C)n1nnnc1C(c1ccc(C)cc1)N1CCN(Cc2cccnc2)CC1 (stereo unspecified) | -32% (inactive)
CCOC(=O)c1cnc(-n2nc(C)cc2C)nc1NC(C)c1ccccc1 (stereo unspecified) | -13% (inactive)
CCOC(=O)CCCSc1nc2sc(C)c(C)c2c(=O)[nH]1 | 9.4% (inactive)
FC(F)Oc1cccc2cccnc12 | 3.1% (inactive)
Cc1nc(NS(=O)(=O)c2cccs2)c2c3c(sc2n1)CCC3 | 10.8% (inactive)
C1CCN(c2nc(N3CCCCC3)nc(N3CCNCC3)n2)CC1 | 11.6% (inactive)
CC(=O)C1=C(C)NC(SCC(=O)c2ccc(F)cc2)=C(C#N)C1c1ccco1 (stereo unspecified) | 90.5% (active)
CC(C)c1c(O)nc(SCc2ccccc2)[nH]c1=O | -18% (inactive)
O=C(O)c1cccc(S(=O)(=O)Nc2ccc3oc(=O)sc3c2)c1 | 6.5% (inactive)
CCOC(=O)c1ccc(Oc2cc(C)nc(SC)n2)cc1 | 55.4% (active)
COc1ccc2c(c1)CC(C1(O)C(=O)Nc3ccccc31)C2=O (stereo unspecified) | -10.5% (inactive)
Cc1ccc(CNC(=O)C2CCN(S(=O)(=O)c3cccs3)CC2)o1 | -10.5% (inactive)
COC(=O)C1(CCSC)NC(c2ccccc2OC)C2C(=O)N(C)C(=O)C21 (stereo unspecified) | 8% (inactive)
CN(CCCn1c(=S)[nH]c2ncccc2c1=O)Cc1ccccc1 | -13.7% (inactive)
O=C(NCc1ccccn1)C1CCCN(S(=O)(=O)c2ccc(Br)cc2)C1 (stereo unspecified) | -8.1% (inactive)
COc1ccc(-c2[nH]ncc2-c2cnc(C)s2)c(O)c1 | 7.2% (inactive)
COc1ccc(-c2c(C)nn3c(N4CCN(Cc5ccccc5)CC4)cc(C)nc23)cc1OC | -4% (inactive)
CC(C)(C)SCCNC(=O)COc1ccc(Cl)cc1 | 7.6% (inactive)
COC(=O)c1ccc(-c2ccco2)n1Cc1nc(-c2ccc(OC)c(OC)c2)oc1C | 74.4% (active)
